Measurements as given in PubChem BioAssay (NCI).
This is part of a sample that, as a whole, favours compounds with a hit. Of some 83,000 tested, about 20% had one in any assay.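 The endpoint reported here, percent growth, reads 100 for growth as untreated, 0 for no net growth and -100 for all cells dead.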 Unmarked numbers belong to inactive results. The source made the active and inactive calls. How the source made its calls: active means growth percent below 10; inactive means the rest.

Key:
Experiment in all cases: NCI-60 one-dose screen, 48 h (100 = growth as untreated, 0 = no growth, -100 = all killed)
Conditions in all cases: 10 µM
[1] = test system: NCI-H23 lung
[2] = test system: NCI-H226 lung
[3] = test system: NCI-H322M lung
[4] = test system: HOP-62 NSCLC
[5] = test system: NCI-H460 lung
[6] = test system: NCI-H522 lung
[7] = test system: A549/ATCC NSCLC
[8] = test system: 786-0 renal
[9] = test system: COLO 205 colon

Row | SMILES | growth [1] | growth [2] | growth [3] | growth [4] | growth [5] | growth [6] | growth [7] | growth [8] | growth [9]
1 | COc1cc(/C=N\Nc2ccccc2)ccc1OC(=O)c1ccccc1 | 79.5% | 74.9% | 59.8% | 77.8% | 44.2% | 20.6% | 68.6% | 78.4% | 84.8%
2 | O=C(CCl)Nc1ccc2c(c1)C(=O)c1ccc(NC(=O)CCl)cc1C2=O | -68.7% (active) | -11.6% (active) | -36.5% (active) | -64.7% (active) | -45.9% (active) | -65.2% (active) | 0.12% (active) | -66.9% (active) | -50.8% (active)
3 | Cc1cc(O)ccc1O | 104% | 96.1% | 98.5% | 89.8% | 106% | 82.9% | 108% | 75.3% | 120%
4 | O=C(/C=C\c1ccc(O)cc1)c1ccccc1 | 102% | 107% | 101% | 110% | 113% | -31.4% (active) | 94.2% | 97.8% | 98%
5 | CCCCC(O)c1ccccc1 (stereo unspecified) | 96.5% | 97.2% | 101% | 110% | 105% | 108% | 100% | 104% | 105%
6 | CCOC(=O)c1coc(C(=O)OCC)c1C(=O)OCC | 100% | 111% | 120% | 119% | 111% | 128% | 108% | 108% | 128%
7 | C=CC(O)CCC (stereo unspecified) | 106% | 115% | 103% | 110% | 104% | 99.6% | 91.5% | 105% | 119%
8 | COc1cc2cc(c1Cl)N(C)C(=O)C[C@H](OC(=O)[C@H](C)N(C)C(C)=O)[C@]1(C)O[C@H]1[C@H](C)[C@@H]1C[C@@](O)(NC(=O)O1)[C@H](OC)C=C/C=C(\C)C2 | 31.1% | 3.37% (active) | 31.5% | 14% | 2.87% (active) | -60.8% (active) | 38.3% | 10.6% | -51.3% (active)
9 | Cc1ccc(/C(C#N)=C/c2ccc3c(c2)OCO3)cc1 | 71.2% | 85.9% | 78.8% | 78.2% | 71.3% | 51.4% | 57.5% | 104% | 65.8%
10 | COc1cc2cc(OC(C)=O)c3cc4c(cc3c2c(OC)c1OC)OCO4 | 91.9% | 94.7% | 95.4% | 91.5% | 103% | 97.6% | 106% | 106% | 106%
11 | NCC(=O)CCC(=O)O | 93.8% | 99.2% | 107% | 99.1% | 115% | 107% | 99.1% | 103% | 116%
12 | O=C1c2ccccc2C(=O)N1OCc1ccccc1 | 111% | 91.4% | 93.4% | 95.4% | 113% | 96.5% | 122% | 99.5% | 108%
13 | Nc1nc(N)c(N=Nc2ccc(C(=O)O)cc2)c(N)n1 | 99.6% | 108% | 104% | 106% | 117% | -5.11% (active) | 51.8% | 107% | 117%
14 | CCCCCCCCCCC(C)Br (stereo unspecified) | 102% | 101% | 94.5% | 119% | 113% | 104% | 97.1% | 97% | 110%
15 | c1c(-c2cc(C3CC3)[nH]n2)n[nH]c1C1CC1 | 94.3% | 95.2% | 94.8% | 98.6% | 83.4% | 79% | 88.8% | 94.3% | 102%
16 | CC1(C(=O)O)NC(C(=O)O)Cc2c1[nH]c1ccccc21 (stereo unspecified) | 101% | 93.8% | 91.5% | 102% | 105% | 92.6% | 101% | 104% | 104%
17 | COC(=O)c1ccccc1Br | 107% | 104% | 95.6% | 77.9% | 107% | 94.2% | 103% | 97% | 116%
18 | Cc1ccc(C(O)C2CC2)cc1 (stereo unspecified) | 103% | 91.9% | 97.1% | 106% | 103% | 107% | 95.9% | 103% | 110%
19 | CC1=NN(c2ccccc2)C(=O)/C1=C\N1CC(=O)NC1=S | 98.1% | 98.4% | 108% | 99.5% | 98.6% | 81.7% | 100% | 104% | 106%
20 | CC(=O)c1c[nH]c2ccccc12 | 106% | 97.5% | 101% | 95.8% | 113% | 92.9% | 103% | 103% | 119%
21 | COc1cc2nc3cc([N+](=O)[O-])ccc3c(Cl)c2cc1OC | 98.6% | 56.3% | 103% | 111% | 109% | 70.7% | 95.7% | 104% | 112%
22 | O=C(O)c1cccc([N+](=O)[O-])c1O | 98.9% | 104% | 97.3% | 96% | 104% | 101% | 111% | 102% | 105%
23 | C[C@@H](c1ccccc1)[C@@H](C(=O)O)c1ccccc1 | 100% | 98.8% | 97.5% | 99.7% | 104% | 99.9% | 101% | 99.5% | 107%
24 | O=C(O)CCC(=O)OC(C1CO1)C(OC(=O)CCC(=O)O)C1CO1 (stereo unspecified) | 102% | 96.5% | 112% | 102% | 103% | 91% | 97.4% | 103% | 99.9%
25 | O=C(CCl)N1CCN(C/C=C/c2ccccc2)CC1 | 101% | 79.8% | 109% | 97.2% | 98.1% | -80.4% (active) | 108% | 101% | 108%
26 | Clc1ccc(-c2n[nH]c3c2Cc2ccccc2-3)cc1Cl | 84.6% | 94.4% | 91.6% | 95.1% | 105% | -7.44% (active) | 37.5% | 104% | 115%
27 | N#Cc1ccc(NC(=O)Nc2cccc(C#N)c2)cc1 | 86.3% | 116% | 116% | 112% | 78.8% | 51.9% | 69.1% | 97.5% | 160%
28 | COc1ccccc1NC(=O)C1=C(C)NC(C)=C(C(=O)Nc2ccccc2OC)C1c1cccc([N+](=O)[O-])c1 | 76.6% | 74.7% | 91.2% | 68.5% | 67.5% | 72.4% | 67% | 84.6% | 89.3%
29 | CNS(=O)(=O)c1ccc(Cl)c(Cl)c1 | 110% | 86.4% | 103% | 82.3% | 109% | 97.8% | 104% | 85.9% | 114%
